{"source": "PubChem BioAssay (NCATS)", "key": {"[1]": {"experiment": "qHTS assay for measurement of the activity of small molecule inhibitors on Zika virus induced Caspase-3 activity in human astrocytoma cells (AID 1224859)", "settings": "SNB-19 ZIKV-induced caspase-3/7, luminescence, 6 h; series mostly up to 45.7 µM", "summary_of_the_method": "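SNB-19 astrocytoma cells, 250/well, pretreated 1 h with compounds, then Zika virus at 2 FFU/cell for 6 h at 37 C; Caspase-Glo 3/7 luminescence after 30 min; percent inhibition normalised to uninfected and infected controls.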"}, "[2]": {"experiment": "P-glycoprotein substrates identified in KB-8-5-11 adenocarcinoma cell line, qHTS therapeutic library screen (AID 1346987); also: nearly all actives have a fitted effect of over 65% in size; also: potency is read from the fitted curve at half-maximal effect", "settings": "KB-8-5-11 (P-gp overexpressing) viability, CellTiter-Glo, 72 h; series mostly up to 44.5 µM", "summary_of_the_method": "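Compounds are pinned in dose-response onto KB-8-5-11 cells (500 cells/well, colchicine-free medium) and left 72 h at 37 degree C. CellTiter-Glo luminescence then yields AC50 values.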"}, "[3]": {"experiment": "NS1 protein of Zika virus - qHTS assay to identify small molecule inhibitors in human HEK 293 cells (AID 1347053); also: nearly all actives have a fitted effect of over 55% in size", "settings": "HEK293 ZIKV MR766 infection, NS1 TR-FRET, 24 h; series mostly up to 46.1 µM", "summary_of_the_method": "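Compound-treated (1 h pre-infection) HEK 293 cells infected with ZIKV MR766, MOI = 0.5; after 24 h at 37 C, NS1 read by TR-FRET; data normalized to uninfected and infected controls.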"}, "[4]": {"experiment": "qHTS assay to identify small molecule inhibitors of chordoma cells - UCH-2 (AID 1259356)", "settings": "UCH-2 chordoma viability, CellTiter-Glo ATP luminescence, 48 h; series mostly up to 46.1 µM"}, "[5]": {"experiment": "qHTS assay to identify small molecule inhibitors of chordoma cells - UCH-1 (AID 1259355); also: nearly all actives have a fitted effect of over 55% in size; also: potency is read from the fitted curve at half-maximal effect", "settings": "UCH-1 chordoma viability, CellTiter-Glo, 48 h, combination, with auranofin plus four topoisomerase inhibitors; series mostly up to 46.1 µM", "summary_of_the_method": "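A 48hr growth-inhibition format: each drug tested at 15 concentrations together with added auranofin, camptothecin, doxorubicin, rubitecan and topotecan, with cell viability quantified as CellTiter-Glo luminescence.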"}}, "note": "A number with no mark means an inactive call. Records with an inconclusive call do not appear. Where a call stands in place of a potency, no number is given. Activity calls are given as the source filed them. Calls follow the shape of the dose curve; as a rule, active = well fitted curve in the direction sought with a large enough effect; inconclusive = small, poorly fitted or top-dose-only effect, or another doubt; inactive = no such curve, though single readings can be large; an effect the other way counts as inactive or inconclusive."}
{"smiles": "C=CCc1ccc(O)c(OC)c1", "values": [{"measurement": "outcome", "setting": "[1]", "value": "inactive"}, {"measurement": "Potency", "setting": "[2]", "value": "inactive"}, {"measurement": "Potency", "setting": "[3]", "value": "inactive"}]}
{"smiles": "NC[C@H]1O[C@H](O[C@H]2[C@H](O[C@@H]3O[C@H](CO)[C@@H](O)[C@H]3O)C(O)[C@H](N)C[C@@H]2N)[C@H](N)[C@@H](O)[C@@H]1O", "note": "(stereo partly drawn)", "values": [{"measurement": "activity change, negative = inhibition", "setting": "[1]", "value": "3.88% [at 9.06 µM]"}, {"measurement": "Potency", "setting": "[4]", "value": "inactive"}, {"measurement": "Potency", "setting": "[2]", "value": "inactive"}, {"measurement": "activity change, negative = inhibition", "setting": "[3]", "value": "-23.8% [at 9.2 µM]"}]}
{"smiles": "CC(=O)OCC(=O)[C@@]12OC(C)(C)O[C@@H]1C[C@H]1[C@@H]3C[C@H](F)C4=CC(=O)C=C[C@]4(C)[C@@]3(F)[C@@H](O)C[C@@]12C", "values": [{"measurement": "outcome", "setting": "[1]", "value": "inactive"}, {"measurement": "Potency", "setting": "[4]", "value": "inactive"}, {"measurement": "Potency", "setting": "[3]", "value": "inactive"}]}
{"smiles": "COc1cc(C=C2CCC/C(=C\\c3ccc(O)c(OC)c3)C2=O)ccc1O", "values": [{"measurement": "outcome", "setting": "[1]", "value": "inactive"}, {"measurement": "Potency", "setting": "[5]", "value": "31.6 µM (active)"}, {"measurement": "Potency", "setting": "[2]", "value": "25.9 µM (active)"}]}
{"smiles": "c1ccc(CNCCNCc2ccccc2)cc1", "values": [{"measurement": "outcome", "setting": "[1]", "value": "inactive"}, {"measurement": "Potency", "setting": "[5]", "value": "inactive"}, {"measurement": "Potency", "setting": "[4]", "value": "inactive"}, {"measurement": "Potency", "setting": "[2]", "value": "inactive"}]}
{"smiles": "C#C[C@]1(OC(C)=O)CC[C@H]2[C@@H]3CCC4=C[C@@H](OC(C)=O)CC[C@@H]4[C@H]3CC[C@@]21C", "values": [{"measurement": "outcome", "setting": "[1]", "value": "inactive"}, {"measurement": "Potency", "setting": "[5]", "value": "inactive"}, {"measurement": "Potency", "setting": "[4]", "value": "inactive"}, {"measurement": "Potency", "setting": "[3]", "value": "inactive"}]}
{"smiles": "CCCC(=O)Nc1ccc(OCC(O)CNC(C)C)c(C(C)=O)c1", "note": "(stereo not drawn)", "values": [{"measurement": "outcome", "setting": "[1]", "value": "inactive"}, {"measurement": "Potency", "setting": "[5]", "value": "inactive"}, {"measurement": "Potency", "setting": "[3]", "value": "inactive"}]}
{"smiles": "CCN(CC)CCNC(=O)COc1ccc(Cl)cc1", "values": [{"measurement": "outcome", "setting": "[1]", "value": "inactive"}, {"measurement": "Potency", "setting": "[5]", "value": "inactive"}, {"measurement": "Potency", "setting": "[2]", "value": "inactive"}, {"measurement": "Potency", "setting": "[3]", "value": "inactive"}]}
{"smiles": "CCC(=O)c1c(O)cc(O)cc1O", "values": [{"measurement": "outcome", "setting": "[1]", "value": "inactive"}, {"measurement": "Potency", "setting": "[4]", "value": "inactive"}, {"measurement": "Potency", "setting": "[2]", "value": "inactive"}, {"measurement": "Potency", "setting": "[3]", "value": "inactive"}]}
{"smiles": "O=C(O)CNC(=O)c1ccccc1", "values": [{"measurement": "outcome", "setting": "[1]", "value": "inactive"}, {"measurement": "Potency", "setting": "[4]", "value": "inactive"}, {"measurement": "Potency", "setting": "[2]", "value": "inactive"}, {"measurement": "Potency", "setting": "[3]", "value": "inactive"}]}
{"smiles": "c1ccc(OCc2ccc(CCCN3CCOCC3)cc2)cc1", "values": [{"measurement": "outcome", "setting": "[1]", "value": "inactive"}, {"measurement": "Potency", "setting": "[5]", "value": "inactive"}, {"measurement": "Potency", "setting": "[4]", "value": "inactive"}, {"measurement": "Potency", "setting": "[3]", "value": "inactive"}]}
{"smiles": "CCOC(=O)OC(C)OC1=C(C(=O)Nc2ccccn2)N(C)S(=O)(=O)c2ccccc21", "note": "(stereo not drawn)", "values": [{"measurement": "outcome", "setting": "[1]", "value": "inactive"}, {"measurement": "Potency", "setting": "[4]", "value": "inactive"}, {"measurement": "Potency", "setting": "[2]", "value": "inactive"}, {"measurement": "Potency", "setting": "[3]", "value": "inactive"}]}
{"smiles": "CN=C(NC#N)Nc1ccc(C2=NNC(=O)CC2C)cc1", "note": "(stereo not drawn)", "values": [{"measurement": "outcome", "setting": "[1]", "value": "inactive"}, {"measurement": "Potency", "setting": "[4]", "value": "inactive"}, {"measurement": "Potency", "setting": "[2]", "value": "inactive"}, {"measurement": "Potency", "setting": "[3]", "value": "inactive"}]}
{"smiles": "CCCCN1CCCC1C(=O)Nc1c(C)cc(C)cc1C", "note": "(stereo not drawn)", "values": [{"measurement": "outcome", "setting": "[1]", "value": "inactive"}, {"measurement": "Potency", "setting": "[5]", "value": "inactive"}, {"measurement": "Potency", "setting": "[4]", "value": "inactive"}, {"measurement": "Potency", "setting": "[2]", "value": "inactive"}, {"measurement": "Potency", "setting": "[3]", "value": "inactive"}]}
